# Compound activity: PubChem BioAssay, National Center for Advancing Translational Sciences (NCATS)
# This is a sample that favours compounds with a hit; in the whole collection about 11% have one here.
# CBFb-RUNX1 inh = qHTS Assay for Compounds Blocking the Interaction Between CBF-beta and RUNX1 for the Treatment of Acute Myeloid Leukemia. Runt-related transcription factor 1 (Homo sapiens) + Core-binding factor subunit beta …. AlphaScreen CBFb-His/RUNX1-biotin binding, biochemical. Potency, µM (top dose mostly 59.8 µM), for inactives: at the highest dose activity, negative = inhibition, usual class: inhibitors. 230,000 tested, under 10 active; also: % of control where 0% means no effect
# Target sequence (Q01196 whole entry, looked up): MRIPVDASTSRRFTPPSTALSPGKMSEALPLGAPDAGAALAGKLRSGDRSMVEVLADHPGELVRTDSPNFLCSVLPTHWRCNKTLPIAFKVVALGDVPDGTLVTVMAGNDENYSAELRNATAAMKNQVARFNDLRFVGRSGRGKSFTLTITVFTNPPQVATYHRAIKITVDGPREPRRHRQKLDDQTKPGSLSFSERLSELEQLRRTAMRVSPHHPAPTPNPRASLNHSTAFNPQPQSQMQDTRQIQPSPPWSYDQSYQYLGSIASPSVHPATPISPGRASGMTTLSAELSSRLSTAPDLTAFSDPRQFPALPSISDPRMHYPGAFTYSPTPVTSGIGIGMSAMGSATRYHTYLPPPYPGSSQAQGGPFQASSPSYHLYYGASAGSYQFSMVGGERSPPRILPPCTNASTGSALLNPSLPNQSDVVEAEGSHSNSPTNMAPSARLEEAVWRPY
# Target sequence (Q13951 whole entry, looked up): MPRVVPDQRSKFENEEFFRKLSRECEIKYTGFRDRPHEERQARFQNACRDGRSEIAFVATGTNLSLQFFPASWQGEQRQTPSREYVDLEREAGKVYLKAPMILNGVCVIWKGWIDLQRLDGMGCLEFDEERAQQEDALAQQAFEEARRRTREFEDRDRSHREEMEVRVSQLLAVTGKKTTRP
#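 AlphaScreen proximity signal reports loss of binding between His-tagged CBF-beta and biotin-labelled RUNX1, each at 30 nM. Proteins are pre-associated for 20 minutes, compounds added for 15 minutes, then beads for 90 minutes, all at ambient temperature.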
# HPGD inh = qHTS Assay for Inhibitors of HPGD (15-Hydroxyprostaglandin Dehydrogenase); Potency, µM, for inactives: at the highest dose activity change, negative = inhibition, most hits filed as inhibitors; actives 4.3% (n = 150,000); purified HPGD, NADH fluorescence kinetic, PGE2 substrate; active = well fitted inhibition curve with a large enough effect, not every such curve was filed as active; inconclusive = small, poorly fitted or top-dose-only effect, or another doubt; inactive = no such curve, though single readings can be large or run the other way; also: potency is read from the fitted curve at half-maximal effect; % is scaled to controls: 0 for no effect and ±100 for the full control effect
#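 20 nM HPGD preincubated 15 min at room temperature with compound in 50 mM Tris-HCl pH 8, 0.01% Tween 20. Started with 1 mM NAD+ and 30 uM prostaglandin E2; NADH fluorescence (360/450 nm) read 5 times over 30-s intervals, last minus first.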
# HTT cytoprotect = qHTS Multiplex Assay to Identify Dual Action Probes in a Cell Model of Huntington: Cytoprotection (ATP) | AID 1471, 2008 | actives 0.14% (n = 230,000) | Potency, µM (titrated, usually from 56.4 µM), for the others: cytoprotection (ATP increase), hits mostly activators | PC12 HTT-Q103 induced, cytoprotection, ATP luminescence, 40 h; also: potency is read from the fitted curve at half-maximal effect; % of control where 0% means no effect; nearly all actives have a fitted effect of over 45% in size
#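 Huntington model: PC12 line, ecdysone-inducible HTTQ103 exon1–GFP, tebufenozide 100 nM. Test articles in a dose series. Endpoint luminescence from cellular ATP.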
# ALDH1A1 inh = qHTS Assay for Inhibitors of Aldehyde Dehydrogenase 1 (ALDH1A1); AID 1030, 2008; Aldehyde dehydrogenase 1A1 (Homo sapiens), P00352; actives 7.3% (n = 220,000); Purified ALDH1A1, NADH fluorescence, propionaldehyde substrate; Potency, µM (series often up to 75.3 µM), without a hit: top-dose activity, negative = inhibition, usual class: inhibitors; active = well fitted inhibition curve with a large enough effect, not every such curve was filed as active; inconclusive = small, poorly fitted or top-dose-only effect, or another doubt; inactive = no such curve, though single readings can be large or run the other way;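 also: potency is read from the fitted curve at half-maximal effect; plate controls were no enzyme wells and a reference inhibitor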
# PNC assembly inh = High Content Assay for Compounds that inhibit the Assembly of the Perinucleolar Compartment | AID 2417, 2010 | activity change (PNC), negative = inhibition, % at 10 µM | PC3M PTB-GFP, PNC prevalence imaging, 16 h; active compounds read low | actives 3.1% (n = 140,000);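 active = readout at or below -70, meaning at least 70% loss of cells showing the perinucleolar compartment, a nuclear body marking cancer cells; inconclusive = readout between -30 and a set limit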;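 also: plate controls were DMSO wells for no effect and camptothecin positive control wells for full effect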
#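 Read-out is percentage of cells bearing a perinucleolar compartment, from automated 20x imaging of fixed, Hoechst-stained PC3M PTB-GFP cells. Cells were seeded 4 h, then exposed 16 h to compound (23 nl of library stock) in duplicate plates.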
# HTT aggregate = qHTS Multiplex Assay to Identify Dual Action Probes in a Cell Model of Huntington: Aggregate Formation (GFP); PC12 HttQ103-GFP aggregates, Acumen cytometry, 40 h; Potency, µM (titrated, usually from 46.1 µM), for inactives: top-dose activity change, negative = inhibition, usual class: inhibitors; actives 1.1% (n = 220,000); AID 1688, 2009; also: potency is read from the fitted curve at half-maximal effect; % is scaled to controls: 0 for no effect and ±100 for the full control effect; nearly all actives have a fitted effect of over 60% in size
#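 Multiplexed with ATP-based cell death, this channel scores GFP aggregates in PC12 cells expressing inducible HTTex1-Q103-GFP. Induction used 100 nM tebufenozide; compounds were tested in concentration series.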
# Numbers without * were called inactive; ? = inconclusive; / = no result given; [ ] = another dose, or the depositor's remark. Unless noted, calls follow the shape of the dose curve; as a rule, active = well fitted curve in the direction sought with a large enough effect; inconclusive = small, poorly fitted or top-dose-only effect, or another doubt; inactive = no such curve, though single readings can be large; an effect the other way counts as inactive or inconclusive.
SMILES,CBFb-RUNX1 inh,HPGD inh,HTT cytoprotect,ALDH1A1 inh,PNC assembly inh,HTT aggregate
O=C(N/N=C/c1cn(-c2ccccc2)nc1-c1ccccc1)c1ccco1,2%,-23%,-6%[10 µM],108%,27,8%
O=C1NCCCc2c1oc1ccc(O)cc21,4%,-19%,-35%,8.9µM*,-5,22µM*
NNC(=O)c1cnn(Cc2ccccc2)c1N,-3%,-9%,15%[10 µM],13µM*,-22,0%
COc1ccc(N2C(=O)C(Cl)=C(N(CCO)Cc3ccccc3)C2=O)cc1,-9%,-7%,-8%[10 µM],-8%,-125*,4%
COc1cccc(Cn2c(=O)c(CCc3ccccc3)nc3cnc(N4CCN(C)CC4)nc32)c1,/,/,0%,?,/,/
NC(=O)Cc1ccc(C(=O)c2ccc(F)cc2)s1,5%,/,-26%,3%,/,-3%
COC(=O)c1ccc(NC(=O)CCOc2ccccc2)cc1,8%,/,-18%,-13%,/,5%
NC(=O)C1(C(N)=O)OC1c1ccccc1 (stereo not drawn),11%,/,5%[10 µM],/,/,-13%[9.22 µM]
COC(=O)c1ccccc1S(=O)(=O)N1CCc2nc(-c3ccc(OC)cc3C)c3c(c2C1)CO[C@@H](c1ccccc1)C3,-3%[13.1 µM],-2%,12%[10 µM],4µM*,/,/
COc1ccccc1/C=N/N1C(=O)C2C3C=CC(CC3)C2C1=O (stereo not drawn),-5%,/,-23%,7.1µM*,/,1%
CCC=O,4%[21.7 µM],-5%,4%,?,/,/
CC(C)C(O)(C(C)C)C(C)C,/,-9%,6%[10 µM],?,/,/
O=C(CSc1cn(CCNC(=O)c2ccccc2)c2ccccc12)NCc1ccco1,-7%,-10%,-10%,?,-2,1%
O=C1c2ccccc2C(=O)c2c(O)c(O)cc(O)c21,/,25µM*,-5%[1.9 µM],?,/,/
COc1ccc(N/N=C(C)/C(=N/O)C(=O)Nc2ccccc2)cc1,4%,/,-33%,14µM*,/,1%
CCOC(=O)/C=c1\s/c(=C(\C#N)C(=O)OCC)n(-c2ccccc2)c1=O,-9%,-6%,-33%,0%,-22,24%
CCN(CC)CCN1C(=O)C(O)=C(C(=O)c2cccs2)C1c1ccccn1 (stereo not drawn),?,-24%,-1%,18µM*,16,-2%[9.22 µM]
Cc1c(NC(=O)c2cc(-c3ccco3)on2)c(=O)n(-c2ccccc2)n1C,3%,-10%,-5%,?,49,5%
O=C(CN1CCOCC1)N1CCN(c2nnc(-c3ccccc3)c3ccccc23)CC1,6%,2%,-9%,13µM*,-12,3%
Cc1ccc(S(=O)(=O)N/N=C\c2cc3c(cc2Br)OCO3)cc1,3%,-4%,-20%[10 µM],-9%,35,-7%
CCC(=O)Nc1ccc(Oc2ccc3c(c2)C(=O)N(c2ccc(O)cc2)C3=O)cc1,-3%,-11%,-22%,?,-18,19%
COc1ccc(NC(=O)N/C=C/c2ccco2)cc1,6%,/,/,28µM*,/,?
CC(C)NC(=O)CSc1nnc(-c2ccc(C(C)(C)C)cc2)n1C,-4%,-5%,-1%[10 µM],6%,-100*,-9%
COc1cc(/C=N/Nc2nn3cnnc3c3ccccc23)ccc1O,-1%,?,-94%,-8%,-9,7%
CN1CC=C2C(C#N)=C(N)C(C#N)(C#N)[C@H](c3cccs3)[C@H]2C1,-6%,?,14%[10 µM],?,-94*,-30%
SMILES,CBFb-RUNX1 inh,HPGD inh,HTT cytoprotect,ALDH1A1 inh,PNC assembly inh,HTT aggregate
CO[C@@H]1COC(=O)CCC[C@@H](C)[C@H](OC)COC(=O)CCC[C@H]1C,12%[13.1 µM],/,3%[10 µM],3%[13.5 µM],/,/
Cn1c(=O)c2c(nc(NCCO)n2C)n(C)c1=O,13%,2%,13%,5%,30,-21%
CC(=O)Nc1ccc(S(=O)(=O)N(c2cccnc2)S(=O)(=O)c2ccc(NC(C)=O)cc2)cc1,1%,11µM*,-1%[10 µM],-3%,-18,16%
Cc1cc(Br)c(OCc2ccc(C(=O)N/N=C3\CC4CC=CC34)cc2)c(Br)c1 (stereo not drawn),4%,13µM*,-1%[10 µM],8.9µM*,21,-25%
CSc1ccccc1C(=O)NCCSc1ccccc1,3%,16µM*,0%,-4%,-15,-11%
C[C@]12CC[C@@H]3c4ccc(O)cc4CC[C@H]3[C@@H]1CCC2OC(=O)CCC1CCCC1 (stereo partly drawn),/,/,41%,/,/,-11%
CC(C(=O)O)N1C(=O)/C(=C/c2cccn2C)SC1=S (stereo not drawn),0%,-24%,16%[10 µM],5%,?,2%
COC(=O)CN1C(=O)C(O)(CC(=O)c2ccc(C)cc2)c2cc(Br)ccc21 (stereo not drawn),5%,-12%,-10%[10 µM],20µM*,-5,-5%
Clc1ccc(/C=C\c2nc(Cl)c(-c3ccc(Cl)cc3)c(Cl)n2)cc1,/,-9%,-2%[10 µM],?,/,/
Nc1c(C(O)(C(F)(F)F)C(F)(F)F)cc(C(O)(C(F)(F)F)C(F)(F)F)c2ccccc12,15%,-17%,-4%[10 µM],-3%,-19,?
CC(C)OC(=O)Cn1nnc2c(cnn2-c2ccccc2)c1=O,-2%,-14%,-8%[10 µM],-4%,-100*,-1%
CCCCCCCCC/C=C/CC1CC(=O)OC1=O (stereo not drawn),0%[21.7 µM],-16%,14%,28µM*,/,/
Cc1ccc(C)c(N2CCN(C(=O)c3ccc(CSc4nc5ccncc5[nH]4)cc3)CC2)c1,4%[2.36 µM],-8%,/,?,12,-31%
